From PubChem BioAssay (NCATS) come the findings set out here.

Structures are written as SMILES. Results filed as inconclusive are left out. Entries that show only a call come without a potency. Activity calls are given as the source filed them. Calls follow the shape of the dose curve; as a rule, active = well fitted cell-killing curve with a large enough effect; inconclusive = small, poorly fitted or top-dose-only effect, or effect the other way; inactive = no such curve, though single readings can be large or run the other way.
Potency is read from the fitted curve at half-maximal effect.

The assay is described as follows: Quantitative highthroughput screen to assess conditional lethalithy of SEM cells grown in Human Plasma-Like Medium with dialyzed fetal bovine serum (HPLM+ds) (AID 1963882). Also: nearly all actives have a fitted effect of over 35% in size. The note with it: SEM B-ALL cells in HPLM+ds, CellTiter-Glo viability, 48 h; series mostly up to 45.8 µM. An excerpt: Assay Provider: Jason Cantor Ph.D.
Department of Biochemistry
University of Wisconsin-Madison, Madison, WI, USA
Chemical screening studies have identified drug sensitivities across hundreds of cancer cell lines but most putative therapeutics fail to translate. Discovery and development of drug candidates in models that more accurately reflect nutrient levels in human blood is a major challenge. Here we performed high-throughput screens in conventional versus Human Plasma-Like Medium (HPLM) to identify compounds that were "missed" when screening using the artificial culture condition. Sets of conditional anticancer compounds spanned phases of clinical development and included non-oncology drugs were assessed. […] We also traced conditional phenotypes for several chemotherapeutics to availability of HPLM-specific metabolites and confirmed others for compounds whose reported targets are encoded by nonessential genes. Our findings establish generalizable strategies for exploiting conditional lethality in HPLM to reveal therapeutic candidates and mechanisms of action in cancer cells.
Described herein are the results of each viability screens against three cell lines: NOMO1 (an acute myeloid leukemia cell line); P12-Ichikawa (a T-cell acute lymphoblastic leukemia); and SEM (a B-cell ALL). Each assay was screened using 3 different cell culture media: homemade human plasma-Like medium with 10% dialyzed fetal bovine serum (HPLM+ds); RPMI1640 with 10% untreated FBS and 5mM glucose (RPMI+s); and RPMI1640 with 10% dialyzed fetal bovine serum and 5 mM glucose (RPMI+ds).
PROTOCOL TABLE (as described by Inglese J, Shamu CE and Guy RK. 2007)
SEQUENCE No. (e.g., 1, 2, 3, etc.); […] (e.g., Cells, Incubation, Reagent, etc.); VALUE and DESCRIPTION.
1; Cells; 5 uL; white, solid bottom 1536-well Greiner assay plate.
2; Compounds; 23 nL; Kalypsis pin tool (Wako USA) equipped with a 1536-well pin head to transfer to the assay plates.
3; Incubation; 48 hours; 37C incubation.
4; Reagent; 3 uL; CellTiter Glo (Promega).
5; Incubation; 5 min, room temperature
6; Detection; Luminescence, Viewlux PerkinElmer.
NOTES (numbers refer to Sequence numbers above)
1. Briefly, 5 ul of cell reagent was dispensed using a Multidrop Combi Dispenser. The NOMO1 and SEM cells were plated at 500 cells/well and the P12-Ichikawa line at 1000 cells/well.
2. After seeding the cells, 23 nL of MIPE 4.1 library compounds (in DMSO) were added to each plate using a Kalypsys 1536 Pintool dispenser. Bortezomib at final concentration of […] and DMSO were added to each plate as positive and negative controls respectively. For each screen, MIPE 4.1 compounds were added over an eleven-point concentration range […] in 3-fold dilutions.
3. Each plate was covered with a stainless steel gasketed lid to prevent evaporation and incubated for 48 hour at 37C, 95% relative humidity, and 5% CO2.
4-5. Three microliter CellTilter-GloTM luminescent substrate mix (Promega) reagent was added to the assay plate and incubated at room temperature for 5 min.
6. The luminescence signal was measured using a ViewLux (PerkinElmer) multiplate reader with a 2 second exposure time per plate. Data for each compound were normalized as percent viability such that measurements for DMSO and the empty well controls in each plate were defined as 100% and 0%, respectively.
Consider `CC(=Cc1csc(C)n1)[C@@H]1C[C@H]2O[C@@H]2CCC[C@H](C)[C@@H](O)[C@@H](C)C(=O)C(C)(C)[C@@H](O)CC(=O)O1`, for which the Potency entry is “inactive”. Consider `CC[C@@]1(O)C(=O)OCc2c1cc1n(c2=O)Cc2cc3ccccc3nc2-1`, for which the Potency was 46.9 nM (active). Regarding `O=C(O)CNC(=O)c1c(O)c2ccccc2n(Cc2ccccc2)c1=O`, the Potency entry is “inactive”. The value for `CCCC(C)(COC(N)=O)COC(=O)NC(C)C` (stereo not given) was “inactive”.

For `CN(C)[C@@H]1C(=O)C(C(N)=O)=C(O)[C@@]2(O)C(=O)C3=C(O)c4c(O)cccc4[C@@](C)(O)[C@H]3[C@H](O)[C@@H]12`, the Potency entry is “inactive”. The value for `COc1cccc2c1[C@]13CCN(CC4CC4)[C@H](C2)[C@]1(OC)CCC(=O)C3` was “inactive”; that for `C[C@@H]1CC[C@H]2[C@@H](C)C(=O)O[C@@H]3O[C@@]4(C)CC[C@H]1[C@]32OO4` was “inactive”.

As for `O=C1CC[C@@]2(O)[C@H]3Cc4ccc(O)c5c4[C@@]2(CCN3CC2CC2)[C@H]1O5`, the Potency result is “inactive”. As for `C[C@]12CC[C@H](O)CC1=CC[C@H]1[C@H]3CCC(=O)[C@@]3(C)CC[C@@H]12`, the Potency result is “inactive”. The value for `C[C@@H]1O[C@@H](O[C@@H]2C=C3CC[C@@H]4[C@@H](CC[C@]5(C)[C@H](c6ccc(=O)oc6)CC[C@@]45O)[C@@]3(C)CC2)[C@H](O)[C@H](O)[C@H]1O` was 23.5 nM (active); that for `COc1cc(OC)c(OC)cc1C=O` was “inactive”; that for `C[C@]12Cc3cn[nH]c3C[C@@H]1CC[C@@H]1[C@H]2CC[C@@]2(C)[C@H]1CC[C@]2(C)O` was “inactive”. Next, `COC1(CS(=O)c2ccccc2)CCN(CCc2c[nH]c3ccc(F)cc23)CC1` (stereo not given): “inactive”; `CN1C(=O)COc2c(C(=O)NC3CN4CCC3CC4)cc(Cl)cc21` (stereo not given): “inactive”; `CN(C)[C@@H]1C(=O)C(C(N)=O)=C(O)[C@@]2(O)C(=O)C3=C(O)c4c(O)cccc4[C@@](C)(O)[C@H]3C[C@@H]12`: “inactive”. The value for `CCOC(=O)Nc1ccc(NCc2ccc(F)cc2)cc1N` was “inactive”; that for `CC(=Cc1csc(C)n1)[C@@H]1C[C@H]2O[C@]2(C)CCC[C@H](C)[C@@H](O)[C@@H](C)C(=O)C(C)(C)[C@@H](O)CC(=O)O1` was “inactive”. For `CNC(=O)N1N=C(c2ccc(N)cc2)c2cc3c(cc2CC1C)OCO3` (stereo not given), the Potency is 10500 nM (active). The value for `Cc1sc2c(c1C)C(c1ccc(Cl)cc1)=N[C@@H](CC(=O)OC(C)(C)C)c1nnc(C)n1-2` was 166 nM (active); that for `C[C@@H]1C[C@@H]([C@H](O)CC2CC(=O)NC(=O)C2)C(=O)[C@@H](C)C1` was 418 nM (active). The value for `CCC1(c2ccc(N)cc2)CCC(=O)NC1=O` (stereo not given) was “inactive”. The value for `C[C@@H]1[C@@H](CC(C[C@H]2O[C@@H]3O[C@]4(C)CC[C@@H]5[C@H](C)CC[C@@H]([C@H]2C)[C@@]35OO4)C[S+](=O)([O-])c2ccc(COC(=O)N(C)C)cc2)O[C@@H]2O[C@]3(C)CC[C@H]4[C@H](C)CC[C@@H]1[C@@]24OO3` (stereo not given in full) was 743 nM (active). Turning to `CCNC(=O)C[C@@H]1N=C(c2ccc(Cl)cc2)c2cc(OC)ccc2-n2c(C)nnc21`, the Potency is 935 nM (active). Next, `CC=C(C)C(=O)O[C@H]1C(C)=C2[C@@H]3OC(=O)[C@@](C)(O)[C@@]3(O)[C@@H](OC(=O)CCC)C[C@](C)(OC(C)=O)[C@@H]2[C@@H]1OC(=O)CCCCCCC`: 59 nM (active); `O=C(NCC1CCOCC1)c1cnc(Nc2ccc(Cl)cc2Cl)nc1C(F)(F)F`: “inactive”; `C[C@]12CC[C@H]3[C@@H](CCC4=CC(=O)CC[C@@]43C)[C@H]1CC[C@H]2OC(=O)CCC1CCCC1`: “inactive”. Next, `N[C@@H](Cc1ccc(N(CCCl)CCCl)cc1)C(=O)O`: 4180 nM (active); `CCOP(=O)(OCC)C(C)NC(=O)N(CCCl)N=O` (stereo not given): “inactive”. Next, `C[C@@H]1[C@@H](C(=O)C[C@H]2O[C@@H]3O[C@]4(C)CC[C@@H]5[C@H](C)CC[C@@H]([C@H]2C)[C@@]35OO4)O[C@@H]2O[C@]3(C)CC[C@H]4[C@H](C)CC[C@@H]1[C@@]24OO3`: 26400 nM (active); `C1=C2CCCN[C@H]2[C@@H]2C[C@H]1[C@@H]1CCCCN1C2`: “inactive”; `C#CC1(O)CCC2C3CCC4=CC(=O)CCC4(C)C3CCC21C` (stereo not given): “inactive”.

On to `CNCC(O)c1ccc(O)cc1` (stereo not given), for which the Potency entry is “inactive”. As to `CC1=C(O)C(=O)C=C2C1=CC=C1[C@@]2(C)CC[C@@]2(C)[C@@H]3C[C@](C)(C(=O)O)CC[C@]3(C)CC[C@]12C`, the Potency was 2640 nM (active). The value for `C[C@]12CCC(=O)C=C1CC[C@@H]1[C@H]3CC[C@](C)(O)[C@@]3(C)CC[C@@H]12` was “inactive”.

`O=c1[nH]c2ccccc2n1CCCN1CCC(n2c(=O)[nH]c3cc(Cl)ccc32)CC1`: the Potency result was “inactive”.

Regarding `Cc1cccc(C)c1NC(=O)CN1CCCC1=O`, the Potency result is “inactive”. Turning to `COc1ccc(C(=O)c2c(C)n(CCN3CCOCC3)c3ccccc23)cc1`, the Potency result was “inactive”. The value for `Clc1ccccc1C(c1ccccc1)(c1ccccc1)n1cccn1` was “inactive”; that for `CCCC[N+]1(C)[C@H]2CC(OC(=O)[C@H](CO)c3ccccc3)C[C@H]1[C@H]1O[C@H]12` (stereo not given in full) was “inactive”. Turning to `CNC(=O)c1ccc(N2C(=S)N(c3ccc(C#N)c(C(F)(F)F)c3)C(=O)C23CCC3)cc1F`, the Potency entry was “inactive”.
